# Source: publication PMC7155171, “Probing the Open Global Health Chemical Diversity Library for Multistage-Active Starting Points for Next-Generation Antimalarials” (ACS Infectious Diseases, 2020)
# Columns and labels:
# [1] = system: P. berghei liver stage (PbLuc); set-up: species or system HepG2-A16-CD81; P. berghei luciferase sporozoite infection of hepatocytes, liver stage luminescence; settings: inhibitor; for PbLuc primary screen (10uM): inhibition % (n=1): 48 h
# [2] = system: HepG2-A16-CD81 hepatocytes; set-up: Uninfected hepatocyte viability, CellTiter-Glo luminescence; settings: cytotoxicity primary screen, inhibitor
SMILES,PbLuc primary screen (10uM): inhibition % (n=1) [1],PbLuc primary screen (2uM): inhibition % (n=1) [1],HepG2 toxicity primary screen (10uM): inhibition % (n=1) [2]
Cn1nc(C2CC2)c(-c2ccc3c(c2)OCO3)c1N [DDD01074640],16.5%,58.6%,-47.475%
COc1ccc(F)cc1-c1nc2c(C3CC3)[nH]n(C)c-2n1 [DDD01250494],-12.1%,-45.41%,-2.18%
CCc1cc(=O)n2nc(C3CCN(C(=O)c4cccnc4)CC3)cc2[nH]1 [DDD01057176],13.3%,-5.593%,7.09%
Cc1cc(=O)n(-c2ccc3nnc(C)n3n2)[nH]1 [DDD01038570],6.83%,18.99%,9.24%
Cn1nc(C2CCC2)c(-c2ccc3c(c2)OCO3)c1N [DDD01074643],64.7%,14.0603%,-42.27%
Cc1[nH]c2cc(C3CCN(Cc4ccccc4F)C3)nn2c(=O)c1C (stereo not drawn) [DDD01060615],61.7%,28.64%,5.52%
Cc1nsc(N2CCCN(CC(=O)N(C)C3CC3)CC2)n1 [DDD01066804],68.5%,-11.55%,-3.98%
COCCC(=O)N1Cc2[nH]c3c(C)c(-c4cccs4)nn3c(=O)c2C1 [DDD01056578],-5.78%,-12.93%,-1.19%
CCc1cc(=O)n2nc(C3CCN(C(=O)c4ccccn4)CC3)cc2[nH]1 [DDD01057364],-2.695%,26.22%,2.29%
Cc1cccc(C2N3CCC4(CC3)c3[nH]c5ccccc5c3CCN24)n1 (stereo not drawn) [DDD01058402],-19.7%,38.22%,8.06%
CCc1ccc(C(C)NC(=O)CCC2=NC(=C3N=CN=N3)NO2)cc1 (stereo not drawn) [DDD01068289],38.8%,-21.47%,-1.98%
CCn1[nH]cc2nc(-c3cc4c(cc3OC)OCO4)nc1-2 [DDD01244413],-7.2%,27.42%,-2.99%
Clc1cccc(-c2cccc(N3CCC(NC4CCOCC4)CC3)c2)c1 [DDD01252000],84%,-46.68%,-4.24%
COCC(=O)Nc1[nH]nc2c1c(C)nn2Cc1cccc(OC)c1 [DDD01063147],-14.8%,27.76%,-11.7%
COc1cc(OC)c(-c2nc3c(C4CC4)[nH]n(C)c-3n2)cc1OC [DDD01244474],41.8%,-47.16%,-5.02%
COc1cc2c(cc1-c1nc3c[nH]n(C(C)C)c-3n1)OCO2 [DDD01249461],7.31%,60.13%,-6.85%
CCc1cc(=O)n2nc(C3CCN(C(=O)c4ccncc4)CC3)cc2[nH]1 [DDD01057177],32.85%,-9.67%,3.51%
CSc1cccc(NC(=O)Nc2c(O)c3ccccc3oc2=O)c1 [DDD01037688],1.86%,28.0462%,4.45%
CN(CCCc1ccccc1)C(=O)CCC1=NC(=C2N=CN=N2)NO1 [DDD01062165],22%,-4.851%,-44.845%
CCc1c(C)nn2c(=O)cc(C3CCN(C(=O)c4ccccn4)C3)[nH]c12 (stereo not drawn) [DDD01056906],44.95%,-16.2%,6.7%
CCc1c(C)nn2c(=O)cc(C3CCN(C(=O)c4cnn(C)c4)C3)[nH]c12 (stereo not drawn) [DDD01056908],9.3875%,-18.64%,4.85%
COc1cc2c(cc1-c1nc3c[nH]n(C(C)C(C)C)c-3n1)OCO2 (stereo not drawn) [DDD01255421],31.9%,7.665%,8.61%
COc1cc2c(cc1-c1nc3c[nH]n(C)c-3n1)OCO2 [DDD01248770],28.7%,21.97%,-8.9%
O=C(CNC(=O)N1CCc2c([nH]c3ccc(Cl)cc23)C1)N1CCOCC1 [DDD01035668],18.2%,-2.915%,8.32%
Cc1ncsc1C(=O)N1CCCCC1c1cc2[nH]c(C)c(C)c(=O)n2n1 (stereo not drawn) [DDD01059037],-26.2%,11.32%,-8.94%
Cc1cc(=O)n2nc(C3CCN(C(=O)c4ccccn4)CC3)cc2[nH]1 [DDD01057174],7.55%,-10.49%,-3.3635%
